Measured values reported in the supplement of paper PMC3724861.
Many of the other results were omitted from the sample, so hits are more common in it than they were. How many sequences the whole screen found active is unknown. Values without a mark were called inactive.

These sequences were tested on T1, Caupolican (Caup) homeodomain DNA-binding domain (assay: PBM E-score (8-mer, recovered from the published 9-mer minima) (E-score (dimensionless, -0.5 to 0.5)); Drosophila protein; higher = stronger relative binding preference, active = 0.31 or more).
T1 sequence: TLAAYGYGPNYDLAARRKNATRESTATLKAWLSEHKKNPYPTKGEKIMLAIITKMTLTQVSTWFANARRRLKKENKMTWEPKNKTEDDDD
How it was run: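 Caup's homeodomain DNA-binding domain (residues 214-303) was produced by in vitro transcription and translation and applied at 100 nM to custom-designed protein binding microarrays. Each value is an enrichment score giving relative binding preference for a short DNA word; higher means stronger. Published 9-mer scores were the minimum of their two constituent 8-mer scores, and the 8-mer values were recovered from those minima. A cutoff of 0.31 marks candidate binding sequences.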

Sequence | PBM E-score
ACATGAGA | 0.344 (active)
TCGTCAGA | -0.0168
GTTACACA | 0.339 (active)
AATATACA | 0.322 (active)
CTAATAAG | 0.0971
CAATGTCG | 0.227
AGTGTCAC | 0.13
CACAAGGA | 0.109
ATTGTCCA | 0.1
CGACCGCA | -0.144
CAACATAA | 0.295
CCTGTACA | 0.32 (active)
AGACATAC | 0.222
CAACAACC | 0.238
AACATGGC | 0.328 (active)
ATGTCAAG | 0.309
CGTGCTGA | 0.0459
ATGTTAAA | 0.353 (active)
ATGTTTAA | 0.367 (active)
CTCTAGGC | -0.16
AATACACC | 0.292
TCATGGCA | -0.0694
ACTGCCGG | -0.163
CTAACAAC | 0.278
ATGTACTC | 0.303

Sequence | PBM E-score
ACTACAAC | 0.363 (active)
AACAATGG | 0.198
CGGGATCC | -0.132
ACTTGTTC | 0.33 (active)
GCATTACA | 0.267
GACGTGGA | -0.0891
ATGAATCG | 0.0391
TGCAGTAA | 0.0534
GAGCTCTA | -0.0532
CCATGATC | 0.0355
CTACATCA | 0.253
ATATACAG | 0.186
CGCAATAC | 0.0451
AGCGACAT | 0.325 (active)
CTGTTGAC | 0.137
AGAGTAGG | 0.00327
AGACATGG | 0.329 (active)
TCCTGTAA | 0.2
GATTACAC | 0.318 (active)
CGTTAAGC | -0.0697
AGCACACA | 0.0184
CCCTGCGG | -0.29
GGATGCTA | -0.0509
AAACTTTC | -0.0217
ATTTGTAG | 0.239

Sequence | PBM E-score
AACTTGTG | 0.147
GAGAATCA | -0.0157
GCACATCA | 0.0977
TAATTATA | 0.234
GGATACCC | -0.15
ACATGGTG | 0.366 (active)
GTGACACA | 0.245
CCGTAACG | -0.1
AACAACAG | 0.243
CTCGACAC | 0.105
CATGGATA | 0.157
ATGAACAC | 0.332 (active)
CAGTGTAA | 0.218
AGCATGAG | 0.104
ACAACCAG | 0.249
ATTACATA | ≥ 0.385 (active)
GACAAACA | 0.312 (active)
AATTTGGA | 0.0747
CGTACCAA | 0.0356
CGTAAATC | -0.00723
ACACATGC | 0.236
AATGTTCC | 0.2
CTCCAGTC | -0.121
TTCTAGAA | -0.0405
ACGGATCG | 0.00507

Sequence | PBM E-score
CTGTATAC | 0.246
ACTACACG | ≥ 0.357 (active)
CTTCCGCA | -0.0665
AAGTAATT | 0.18
CATGTATC | 0.408 (active)
ACGAACCT | -0.0743
GGCGACAA | 0.138
CTACATAA | 0.22
CCGTACAA | 0.152
AGTTTTGA | 0.0657
CCTATGTA | 0.318 (active)
AATCCGGC | -0.121
AAGCATGT | 0.356 (active)
TACAAGAA | 0.351 (active)
ACCAGTGC | -0.019
CATATCTC | 0.0782
ATAACTTG | 0.197
AGCCATTC | -0.0817
GCGTGTCA | 0.284
ATATGTAG | 0.297
CTAGAATC | 0.0169
CTTGGGTA | -0.0204
ATGTGTTG | 0.34 (active)
CCGGCTCA | -0.123
ATGGGTCG | -0.0702

Sequence | PBM E-score
ATGTCACA | 0.39 (active)
ACACACGT | 0.254
GCTGTAAA | 0.128
ATCATGAC | 0.233
TGAGTACA | 0.265
AACGCCCG | -0.108
CGTGTAAG | 0.333 (active)
CACTTGTC | 0.271
ATATATTC | 0.192
ACTACAGC | 0.149
AGTTGGGC | -0.15
AGCGTGTA | 0.355 (active)
AAACATGT | 0.443 (active)
AGGTACAC | 0.297
AACAAACA | 0.338 (active)
ATGTCGTC | 0.28
AATCGTAA | 0.173
AGTAACAA | 0.266
CCTGTTAG | 0.114
CACTGAAG | -0.0338
AACAAGTC | 0.278
GCAGCGAC | -0.118
CTACTACA | 0.305
AACAAACC | 0.161
CGATGTGC | -0.0367

Sequence | PBM E-score
AACAACGC | 0.182
CGCGTGTA | 0.285
AAAGGCGT | -0.125
GCGTAATA | 0.076
AGAACAAC | 0.229
CGTGTCAA | 0.282
TAGTGTAA | 0.207
TATACAGA | 0.217
TATCGTAA | 0.114
AACATTGG | 0.159
ACATGAGT | 0.305
GATTTACA | 0.246
ACAAAAAC | 0.117
AACACACA | ≥ 0.313 (active)
ATATAACA | 0.372 (active)
AGCGGCGG | -0.225
CTAGCAAC | 0.101
CTGTTCAA | 0.0792
CACACGTG | 0.148
AATGTAGA | 0.139
TAGAAATA | 0.1
AGTACAAT | 0.292
TGGTACAA | 0.358 (active)
ATTGTAAA | 0.246
